From PubChem BioAssay AID624170 (National Center for Advancing Translational Sciences (NCATS), 2012) come the findings set out here.

The campaign covered roughly 410,000 compounds. About 850 (0.21%) were called active. Roughly 2% stayed inconclusive and do not appear here. The call rests on the fitted dose curve; in most records, active means well fitted inhibition curve with a large enough effect; inconclusive means small, poorly fitted or top-dose-only effect, or another doubt; inactive means no such curve, though single readings can be large or run the other way. The entries come from a sample that favours actives as a whole. Entries that show only a call come without a potency.
Potency means the concentration at half of the fitted maximal effect.

The target in this experiment is Glutaminase kidney isoform, mitochondrial (Homo sapiens) (UniProt O94925). Briefly: qHTS for Inhibitors of Glutaminase (GLS). The following applies: GLS enzymatic activity, qHTS titration; series mostly up to 45.5 µM. Summed up: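 Human kidney-isoform GLS in 45 mM KH2PO4 pH 8.2, 0.02% Tween-20, with compound, started with 1mM L-Glutamine (added stock). Glutamate oxidase/HRP/Amplex red coupled fluorescence read at start and after 30 min at RT.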
Sequence of Glutaminase kidney isoform, mitochondrial (Homo sapiens) (O94925 whole entry, looked up, canonical isoform): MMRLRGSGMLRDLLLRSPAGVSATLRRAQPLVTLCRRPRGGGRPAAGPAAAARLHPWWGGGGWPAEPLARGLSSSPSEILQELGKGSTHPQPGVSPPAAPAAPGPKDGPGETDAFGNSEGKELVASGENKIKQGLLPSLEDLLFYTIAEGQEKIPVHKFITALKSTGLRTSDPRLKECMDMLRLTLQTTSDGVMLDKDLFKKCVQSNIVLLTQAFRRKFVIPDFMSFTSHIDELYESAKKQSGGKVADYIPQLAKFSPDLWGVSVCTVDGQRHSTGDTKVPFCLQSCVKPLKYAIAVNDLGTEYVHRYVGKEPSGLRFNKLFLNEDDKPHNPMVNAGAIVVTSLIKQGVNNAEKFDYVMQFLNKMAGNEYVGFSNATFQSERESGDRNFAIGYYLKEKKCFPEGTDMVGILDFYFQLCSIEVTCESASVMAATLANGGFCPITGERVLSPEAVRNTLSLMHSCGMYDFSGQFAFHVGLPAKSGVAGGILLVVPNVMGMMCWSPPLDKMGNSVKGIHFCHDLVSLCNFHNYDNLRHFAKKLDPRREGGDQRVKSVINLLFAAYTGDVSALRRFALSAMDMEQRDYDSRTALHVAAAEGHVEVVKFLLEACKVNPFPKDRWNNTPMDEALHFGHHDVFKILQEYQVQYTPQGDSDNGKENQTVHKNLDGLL
Regarding `COCCCn1c(SCC(=O)NC2CCCC2)nnc1-c1ccccc1`, the Potency entry was “inactive”.

Regarding `COc1ccccc1Cn1c(=S)[nH]c2cc(C(=O)N3CCN(C)CC3)ccc2c1=O`, the Potency was 12.6 µM (active).

For the molecule `O=C(Nc1cccc(C(F)(F)F)c1)c1cc(Br)cc(Br)c1O`, the Potency result is “inactive”.

In the case of `CO/N=C(\C(=O)N[C@@H]1C(=O)N2C(C(=O)O)=C(Cn3nnc(C)n3)CS[C@H]12)c1csc(N)n1`, the Potency entry is “inactive”.

As to `COc1ccc(C2/C(=C(/O)c3ccccc3)C(=O)C(=O)N2c2ncccn2)cc1OC` (configuration not stated), the Potency was 8.91 µM (active).

`Cc1cccc(C)c1N1CCN(S(=O)(=O)N2CCCCC2)CC1`: the Potency entry is “inactive”.

Turning to `Cc1ccc(S(=O)(=O)n2nc(C)c(S(=O)(=O)N3CCCCCC3)c2C)cc1`, the Potency entry is “inactive”.

For the molecule `CC1(C)S[C@@H]2[C@H](NC(=O)COc3ccccc3)C(=O)N2C1C(=O)OCc1ccccc1` (some centres not stated), the Potency entry is “inactive”.

For the molecule `CCc1ccc(NC(=O)CN2C(=O)CCSc3ccc(S(=O)(=O)N4CCCC4)cc32)cc1`, the Potency entry is “inactive”.

For the molecule `COc1ccc(NC(=O)c2sc3nc[nH]c(=O)c3c2C)cc1`, the Potency result is “inactive”.

As to `COc1ccnc(C[S@@](=O)[C@@H]2Nc3ccc(OC(F)F)cc3N2)c1OC`, the Potency result is “inactive”.

In the case of `Cc1ccc(S(=O)(=O)N2CCc3cc(C(=O)Nc4ccc(Cl)cc4C)ccc32)cc1`, the Potency entry was “inactive”.

Turning to `COCCn1c(Cc2cccn2C)nnc1SCC(=O)Nc1nccs1`, the Potency entry is “inactive”.

`COc1ccc(CNC(=O)C(Cc2ccccc2)n2cccc2)cc1` (configuration not stated): the Potency result is “inactive”.

`CC(C)c1ccc(S(=O)(=O)Nc2ccc(O)c(Sc3nc4ccccc4s3)c2)cc1`: the Potency result was “inactive”.

With `COc1cccc(CC(=O)N2CCCC(CCC(=O)N3CCN(c4ccccn4)CC3)C2)c1` (configuration not stated), the Potency entry is “inactive”.

For `CCCC(=O)O[C@]1(C(=O)COC(=O)CC)CC[C@@H]2[C@@H]3CCC4=CC(=O)CC[C@]4(C)[C@H]3[C@@H](O)C[C@@]21C`, the Potency result was “inactive”.

Regarding `COC(=O)Cc1ccc(OCC(=O)NC2CCCC2)cc1`, the Potency result is “inactive”.

For `CN(N)c1nc(N2CCCC2)nc(N2CCCC2)n1`, the Potency was 14.1 µM (active).

Regarding `CCCN(CCC)S(=O)(=O)c1ccc(C(=O)Nc2sc3c(c2C(=O)OC)CCN(CC)C3)cc1`, the Potency entry was “inactive”.

Take `Oc1ccc(Cl)c2c1CCC2`: the Potency result is “inactive”.

Regarding `Cc1c(O)cc2c(c1C)O[C@](C)(CCC[C@H](C)CCC[C@H](C)CCCC(C)C)CC2`, the Potency entry was “inactive”.

As for `COc1cc(NC(=O)c2nn(-c3ccc(C)cc3)c(=O)c3c2c2ccccc2n3C)cc(OC)c1OC`, the Potency entry is “inactive”.

`COc1ccc(N2CCN(c3cc(C)nc4nncn34)CC2)cc1`: the Potency entry was “inactive”.

Consider `COc1ccc(OC)c(-n2c(=S)[nH]c3cc(C(=O)N4CCCCC4)ccc3c2=O)c1`, for which the Potency result was “inactive”.

Regarding `COc1cccc(-n2c(SCC(=O)NC3CCCCC3)nc3n[nH]c(C)c3c2=N)c1`, the Potency was 10 µM (active).

Regarding `CC(=O)CC(c1ccccc1)C1C(=O)Oc2ccccc2C1=O` (configuration not stated), the Potency entry is “inactive”.

As for `COc1cc(/C=C/C(=O)O)cc(S(=O)(=O)Nc2ccccc2SC)c1OC`, the Potency result is “inactive”.

As to `CCOc1ccc(-n2c(O)c(/C=N/Nc3nnc(C)c(=O)[nH]3)c3ccccc3c2=O)cc1`, the Potency was 10 µM (active).

Regarding `Cc1ccc(-c2ncc(Cl)cc2-c2ccc(S(C)(=O)=O)cc2)cn1`, the Potency entry is “inactive”.

As for `COc1ccc(-n2c(SCC(=O)Nc3ccc(Cl)c(C)c3)nc3n[nH]c(C)c3c2=N)cc1`, the Potency result is “inactive”.

`Cn1c(=O)c2c(nc(NCCc3ccccc3)n2Cc2ccccc2Br)n(C)c1=O`: the Potency result was “inactive”.

Turning to `Cc1ccnc(SC2CC(=O)N(c3ccccc3)C2=O)n1` (configuration not stated), the Potency entry was “inactive”.

`CC(=O)Oc1ccccc1C(=O)Nc1ncc([N+](=O)[O-])s1`: the Potency result was “inactive”.

On to `CC1(C)OC2CO[C@]3(COS(N)(=O)=O)OC(C)(C)OC3C2O1` (some centres not stated), for which the Potency result is “inactive”.

Take `CC(C)(C)c1ccc(S(=O)(=O)N2CCN(C(=O)c3cc(-c4ccc(Br)cc4)n[nH]3)CC2)cc1`: the Potency entry was “inactive”.

On to `COc1ccc(OC)c(-c2noc(N3CCN(c4cc(Cl)ccc4C)CC3)n2)c1`, for which the Potency result was “inactive”.

Regarding `CCOC(=O)c1ccc(NC(=O)C2CCN(S(=O)(=O)c3ccc4c(c3)CCCC(=O)N4)CC2)cc1`, the Potency result was “inactive”.

Turning to `O=C(OCc1ccccc1)c1ccc(O)cc1`, the Potency entry is “inactive”.

`CC1(C)OC[C@@H](COC(=O)CCc2ccc(OC[C@@H](O)CNCCNC(=O)N3CCOCC3)cc2)O1`: the Potency entry is “inactive”.

For the molecule `CCOc1cccc(/C=N/N2C(=O)CSC2=S)c1O`, the Potency is 10 µM (active).

Take `Cc1ccc(S(=O)(=O)NC(=O)NN2C[C@H]3CCC[C@@H]3C2)cc1`: the Potency result is “inactive”.
